# Experimental data reported in PubChem BioAssay (NCATS).
# Inconclusive results are not listed. A number with no mark means an inactive call. The source made the active and inactive calls. Calls follow the shape of the dose curve; as a rule, active = well fitted inhibition curve with a large enough effect; inconclusive = small, poorly fitted or top-dose-only effect; inactive = no such curve, though single readings can be large or run the other way.
# Experiment: qHTS assay for measurement of the activity of small molecule inhibitors on Zika virus induced Caspase-3 activity in human iPSC derived neural progenitor cells (hNPCs) (AID 1224857); also: nearly all actives have a fitted effect of over 65% in size; as to activity change, negative = inhibition: % of control where 0% means no effect
# Details: hNPCs ZIKV-induced caspase-3/7, Caspase-Glo luminescence, 6 h; series mostly up to 45.7 µM; activity change, negative = inhibition: at the top concentration
# How it was run: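 In medium with heparin 2 ug/ml and cyclopamine 2 uM, hNPCs (350 cells/well) received compound for one hour and then Zika virus at 2 FFU/cell; caspase activity was measured by Caspase-Glo 3/7 luminescence 6 h post-infection.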
# Potency is read from the fitted curve at half-maximal effect.
Compound,"activity change, negative = inhibition [%]",Potency
CCOC(=O)Nc1ccc(NCc2ccc(F)cc2)cc1N,9.74,–
c1cc2c(cc1[C@H]1OC[C@H]3[C@H]1CO[C@H]3c1ccc3c(c1)OCO3)OCO2,8.49,–
O=C1CCC[C@@H]2[C@H]3CCCN4CCC[C@@H](CN12)[C@@H]34,-27.6,–
CCOC(=O)c1c(C(C#N)=CN)c2ccc(Cl)c(Cl)c2n1C,53.9,–
CC[C@H]1C=CC=CC[C@@H](C)[C@H](O)[C@@](C)(O)C(=O)[C@@H](C)[C@H](O)[C@@H](C)C(=O)[C@@H](C)[C@H](O)[C@@H](C)C=CC(=O)O[C@@H]2[C@@H](C)[C@H](CC1)O[C@]1(CC[C@H](C)[C@H](C[C@@H](C)O)O1)[C@H]2C,69.8,–
Oc1ccc2c3c1O[C@H]1c4[nH]c5c(c4C[C@@]4(O)[C@@H](C2)N(CC2CC2)CC[C@]314)C[C@@]1(O)[C@H]2Cc3ccc(O)c4c3[C@@]1(CCN2CC1CC1)[C@H]5O4,14.1,–
O=C1C=CC[C@@H]2[C@H]3CCCN4CCC[C@@H](CN12)[C@@H]34,–,4.69 µM (active)
C[C@](O)(COc1ccc(C#N)cc1)C(=O)Nc1ccc(C#N)c(C(F)(F)F)c1,-1.27,–
Cc1c(C(=O)Nc2cccc(C(F)(F)F)c2)cc(-c2ccccc2)n1CCCN1CCOCC1,1.5,–
CC(=Cc1csc(C)n1)[C@@H]1C[C@H]2O[C@]2(C)CCC[C@H](C)[C@@H](O)[C@@H](C)C(=O)C(C)(C)[C@@H](O)CC(=O)O1,6.99,–
CCCCCC[C@H]1C(=O)O[C@H](C)[C@H](NC(=O)c2cccc(NC=O)c2O)C(=O)O[C@@H](C)[C@@H]1OC(=O)CC(C)C,2.89,–
Cc1c(C(=O)c2cccc3ccccc23)c2cccc3c2n1[C@H](CN1CCOCC1)CO3,-4.85,–
CC(O)=C(C#N)C(=O)Nc1cc(Br)ccc1Br,37.9,–
C1=C2CCCN[C@H]2[C@@H]2C[C@H]1[C@@H]1CCCCN1C2,-7.16,–
CCC(=O)OC1CCC2C3CCC4=CC(=O)CC[C@@]4(C)C3CC[C@]12C (some centres undefined),62.8,–
NC1CC1c1ccccc1 (centres undefined),–,inactive
c1ccc(CCCN2CCN(CCOC(c3ccccc3)c3ccccc3)CC2)cc1,–,inactive
CN1CCN(c2ccc([N+](=O)[O-])c3no[n+]([O-])c23)CC1,158,–
C[C@]12COC(=O)C[C@@H]1CC[C@@H]1[C@H]2CC[C@@]2(C)[C@H]1CC[C@]2(C)O,22.7,–
CC(C)[C@H]1C(=O)N[C@H](CO)Cc2c[nH]c3cccc(c23)N1C,–,23.5 µM (active)
C[C@@]12OC(=O)[C@]1([C@@H](O)[C@@H]1C=CCCC1)NC(=O)[C@H]2CCCl,85.7,–
CCNC(=O)C[C@@H]1N=C(c2ccc(Cl)cc2)c2cc(OC)ccc2-n2c(C)nnc21,31.1,–
CC(=Cc1csc(C)n1)[C@@H]1C[C@H]2O[C@@H]2CCC[C@H](C)[C@@H](O)[C@@H](C)C(=O)C(C)(C)[C@@H](O)CC(=O)O1,-8.98,–
C[C@]12CCC(=O)C(O)=C1CC[C@@H]1[C@H]3CCC(=O)[C@@]3(C)CC[C@@H]12,97.1,–
